Laboratory results as given in PubChem BioAssay (NCATS).
Results filed as inconclusive are left out. The source made the active and inactive calls. Calls follow the shape of the dose curve; as a rule, active = well fitted cell-killing curve with a large enough effect; inconclusive = small, poorly fitted or top-dose-only effect, or effect the other way; inactive = no such curve, though single readings can be large or run the other way.

Columns and labels:
[1] = Quantitative High-Throughput drug screen in 47 multiple myeloma cell lines against the NCATS MIPE library collection: MM1R_ATCC cell viability assay (AID 1918981); also: nearly all actives have a fitted effect of over 35% in size; also: potency is read from the fitted curve at half-maximal effect
In short: (§1)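 500 cells/well; MIPE 4.0 drugs pin-transferred; 48 h, 37C, 5% CO2. CellTiter-Glo, 5 min RT, luminescence. Controls: DMSO 100%, media 0%.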

[2] = Quantitative High-Throughput drug screen in 47 multiple myeloma cell lines against the NCATS MIPE library collection: OCIMY7_PLB cell viability assay (AID 1918987); settings: OCI-MY7 myeloma viability, CellTiter-Glo ATP, 48 h; viability (% of DMSO): at 45.8 µM (top of the series); also: potency is read from the fitted curve at half-maximal effect; nearly all actives have a fitted effect of over 65% in size
In short: as §1

[3] = Quantitative High-Throughput drug screen in 47 multiple myeloma cell lines against the NCATS MIPE library collection: OCIMY5_PLB cell viability assay (AID 1918988); also: potency is read from the fitted curve at half-maximal effect; nearly all actives have a fitted effect of over 65% in size
In short: as §1

[4] = Quantitative High-Throughput drug screen in 47 multiple myeloma cell lines against the NCATS MIPE library collection: U266_ATCC cell viability assay (AID 1919864); also: nearly all actives have a fitted effect of over 35% in size; also: potency is read from the fitted curve at half-maximal effect;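 as to viability (% of DMSO control): 0% = media-only wells without cells and 100% = DMSO-only wells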
In short: as §1

[5] = Quantitative High-Throughput drug screen in 47 multiple myeloma cell lines against the NCATS MIPE library collection: XG6_PLB cell viability assay (AID 1919865); also: nearly all actives have a fitted effect of over 40% in size; also: potency is read from the fitted curve at half-maximal effect
In short: as §1

[6] = Quantitative High-Throughput drug screen in 47 multiple myeloma cell lines against the NCATS MIPE library collection: VP6_DJ cell viability assay (AID 1919867); also: nearly all actives have a fitted effect of over 40% in size; also: potency is read from the fitted curve at half-maximal effect;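 as to viability (% of DMSO): 100% = DMSO-only wells and 0% = wells with media alone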
In short: as §1

[7] = Quantitative High-Throughput drug screen in 47 multiple myeloma cell lines against the NCATS MIPE library collection: UTMC2_PLB cell viability assay (AID 1919868); settings: CellTiter-Glo ATP luminescence, 48 h; viability (% of DMSO control): at 45.8 µM (top of the series); also: nearly all actives have a fitted effect of over 55% in size; also: potency is read from the fitted curve at half-maximal effect;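 as to viability (% of DMSO control): 100% = DMSO-only wells and 0% = media-only wells without cells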
In short: as §1

[8] = Quantitative High-Throughput drug screen in 47 multiple myeloma cell lines against the NCATS MIPE library collection: XG1_PLB cell viability assay (AID 1919866); also: nearly all actives have a fitted effect of over 35% in size; also: potency is read from the fitted curve at half-maximal effect
In short: as §1

[9] = Quantitative High-Throughput drug screen in 47 multiple myeloma cell lines against the NCATS MIPE library collection: PCM6_Riken cell viability assay (AID 1919870); also: nearly all actives have a fitted effect of over 30% in size; also: potency is read from the fitted curve at half-maximal effect
In short: as §1

[10] = Quantitative High-Throughput drug screen in 47 multiple myeloma cell lines against the NCATS MIPE library collection: LP1_DSMZ cell viability assay (AID 1918982); also: nearly all actives have a fitted effect of over 35% in size; also: potency is read from the fitted curve at half-maximal effect
In short: as §1

[11] = Quantitative High-Throughput drug screen in 47 multiple myeloma cell lines against the NCATS MIPE library collection: KMS28PE_JCRB cell viability assay (AID 1918983); also: nearly all actives have a fitted effect of over 35% in size; also: potency is read from the fitted curve at half-maximal effect
In short: as §1

[12] = Quantitative High-Throughput drug screen in 47 multiple myeloma cell lines against the NCATS MIPE library collection: L363_DSMZ cell viability assay (AID 1918984); also: nearly all actives have a fitted effect of over 40% in size; also: potency is read from the fitted curve at half-maximal effect
In short: as §1

[13] = Quantitative High-Throughput drug screen in 47 multiple myeloma cell lines against the NCATS MIPE library collection: MM1S_ATCC cell viability assay (AID 1918980); also: nearly all actives have a fitted effect of over 45% in size; also: potency is read from the fitted curve at half-maximal effect
In short: as §1

[14] = Quantitative High-Throughput drug screen in 47 multiple myeloma cell lines against the NCATS MIPE library collection: OPM1_PLB cell viability assay (AID 1918989); also: potency is read from the fitted curve at half-maximal effect; nearly all actives have a fitted effect of over 40% in size
In short: as §1

[15] = Quantitative High-Throughput drug screen in 47 multiple myeloma cell lines against the NCATS MIPE library collection: PE2_PLB cell viability assay (AID 1919869)
In short: as §1

[16] = Quantitative High-Throughput drug screen in 47 multiple myeloma cell lines against the NCATS MIPE library collection: SKMM1_PLB cell viability assay (AID 1919863); settings: SKMM1 myeloma viability, CellTiter-Glo ATP, 48 h; viability: hits give low values; also: nearly all actives have a fitted effect of over 35% in size; also: potency is read from the fitted curve at half-maximal effect
In short: as §1

[17] = Quantitative High-Throughput drug screen in 47 multiple myeloma cell lines against the NCATS MIPE library collection: OCIMY1_PLB cell viability assay (AID 1918979)
In short: as §1

[18] = Quantitative High-Throughput drug screen in 47 multiple myeloma cell lines against the NCATS MIPE library collection: KMS34_JCRB cell viability assay (AID 1918985); also: nearly all actives have a fitted effect of over 40% in size; also: potency is read from the fitted curve at half-maximal effect
In short: as §1

CC(=O)O[C@]1(C(C)=O)CC[C@@H]2[C@@H]3C[C@H](C)C4=CC(=O)CC[C@]4(C)[C@H]3CC[C@@]21C
inactive: Potency [7]
active: Potency [1] 20.9 µM | Potency [2] 23.5 µM | Potency [3] 16.6 µM | Potency [4] 20.9 µM | Potency [5] 23.5 µM | Potency [6] 14.8 µM

Clc1ccc(COC(Cn2ccnc2)c2ccc(Cl)cc2Cl)cc1 (stereo unspecified)
active: Potency [8] 18.7 µM | Potency [6] 20.9 µM | Potency [9] 20.9 µM

CO[C@H]1C[C@@H]2CC[C@@H](C)[C@@](O)(O2)C(=O)C(=O)N2CCCC[C@@H]2C(=O)O[C@H]([C@@H](C)C[C@@H]2CC[C@H](O)[C@H](OC)C2)CC(=O)[C@H](C)C=C(C)[C@@H](O)[C@@H](OC)C(=O)[C@H](C)C[C@H](C)C=CC=CC=C1C
inactive: Potency [10] | Potency [11] | Potency [12] | Potency [5]
active: Potency [2] 14.8 µM

COc1ccc(C2CC(c3ccccc3)=NN2c2ccc(S(N)(=O)=O)cc2)cc1 (stereo unspecified)
inactive: Potency [4]
active: Potency [13] 23.5 µM | Potency [1] 16.6 µM | Potency [12] 16.6 µM | Potency [14] 20.9 µM | Potency [5] 18.7 µM | Potency [15] 23.5 µM | Potency [9] 26.4 µM

COc1ncc(-c2ccc3nccc(-c4ccnnc4)c3c2)cc1NS(=O)(=O)c1ccc(F)cc1F
active: Potency [2] 0.166 µM | Potency [3] 1.48 µM | Potency [5] 0.0187 µM | Potency [9] 0.0332 µM

NC(=O)c1cnc(-c2ccc(C3(N)CCC3)cc2)c(-c2ccccc2)c1
active: Potency [1] 7.43 µM | Potency [10] 2.64 µM | Potency [11] 0.332 µM | Potency [2] 1.87 µM | Potency [3] 0.187 µM | Potency [5] 16.6 µM | Potency [6] 13.2 µM | Potency [15] 5.9 µM | Potency [9] 1.32 µM
inactive: Potency [8]

O=C1NC(=O)C(=Cc2ccc3nccnc3c2)S1
active: Potency [13] 6.45 µM | Potency [1] 8.12 µM | Potency [11] 10.2 µM | Potency [2] 2.29 µM | Potency [14] 6.45 µM | Potency [8] 6.45 µM | Potency [6] 4.57 µM | Potency [7] 3.63 µM

CC(C)n1cnc2c(NCCCCCCNC(=O)OC(C)(C)C)nc(NCCO)nc21
active: Potency [13] 20.9 µM | Potency [1] 20.9 µM | Potency [10] 18.7 µM | Potency [3] 29.6 µM | Potency [14] 20.9 µM | Potency [4] 9.35 µM | Potency [5] 26.4 µM | Potency [8] 23.5 µM | Potency [9] 16.6 µM

O=C1Nc2ccc(Cl)cc2C(C#CC2CC2)(C(F)(F)F)O1 (stereo unspecified)
active: Potency [3] 16.6 µM | Potency [14] 20.9 µM | Potency [4] 23.5 µM | Potency [8] 16.6 µM | Potency [15] 23.5 µM | Potency [9] 23.5 µM

O=c1cc(-c2ccccc2)oc2cc(O)c(O)c(O)c12
active: Potency [13] 18.7 µM | Potency [1] 23.5 µM | Potency [14] 11.8 µM | Potency [16] 18.7 µM
inactive: Potency [9]

COc1ccc2cc(-c3nc(-c4ccc(S(C)=O)cc4)[nH]c3-c3ccncc3)ccc2c1 (stereo unspecified)
inactive: Potency [17] | viability [16] 106%
active: Potency [3] 14.8 µM | Potency [14] 20.9 µM | Potency [8] 23.5 µM | Potency [15] 14.8 µM

COc1cccc2c1CCCC2CCCN1CCN(C2CCCCC2)CC1 (stereo unspecified)
inactive: Potency [18]
active: Potency [11] 14.8 µM | Potency [12] 16.6 µM | Potency [2] 13.2 µM | Potency [3] 16.6 µM | Potency [14] 20.9 µM | Potency [5] 23.5 µM | Potency [8] 18.7 µM | Potency [6] 16.6 µM | Potency [7] 16.6 µM | Potency [15] 23.5 µM | Potency [9] 13.2 µM

CC(C)(C)c1cc(C(=O)O)c(NC(=O)Nc2ccc3[nH]ncc3c2)s1
active: Potency [13] 16.6 µM | Potency [15] 16.6 µM
inactive: Potency [1] | Potency [10] | Potency [18] | Potency [5] | Potency [8] | Potency [6] | Potency [7] | Potency [9]

CO[C@H]1C[C@@H]2CC[C@@H](C)[C@@](O)(O2)C(=O)C(=O)N2CCCC[C@@H]2C(=O)O[C@H]([C@H](C)C[C@@H]2CC[C@H](OCCO)[C@H](OC)C2)CC(=O)[C@H](C)C=C(C)[C@@H](O)[C@@H](OC)C(=O)[C@H](C)C[C@H](C)C=CC=CC=C1C
active: Potency [7] 0.235 µM | Potency [15] 1.48 µM
inactive: Potency [10]

Cc1ccc([C@@H]2O[C@H](CO)[C@@H](O)[C@H](O)[C@@H]2O)cc1Cc1ccc(-c2ccc(F)cc2)s1
active: Potency [18] 23.5 µM | Potency [15] 18.7 µM
inactive: Potency [11] | viability [16] 118% | Potency [7]

COc1cc(NC(=O)c2ccc(-c3ccc(Cl)cc3)o2)cc(OC)c1
inactive: Potency [1] | Potency [10] | viability [16] 155%
active: Potency [13] 1.05 µM | Potency [2] 3.32 µM | Potency [4] 1.66 µM | Potency [5] 1.66 µM | Potency [8] 3.32 µM | Potency [6] 8.33 µM | Potency [7] 10.5 µM | Potency [15] 5.9 µM | Potency [9] 5.9 µM

CCCCCNC(=O)N1CCC(CN(Cc2ccc(Cl)cc2)Cc2ccc([N+](=O)[O-])s2)C1 (stereo unspecified)
active: Potency [10] 29.6 µM | Potency [18] 26.4 µM | Potency [2] 16.6 µM | Potency [3] 23.5 µM | Potency [16] 18.7 µM | Potency [4] 16.6 µM | Potency [15] 23.5 µM

Clc1ccc(CCC(Cn2ccnc2)Sc2c(Cl)cccc2Cl)cc1 (stereo unspecified)
inactive: Potency [4]
active: Potency [2] 13.2 µM | Potency [5] 23.5 µM | Potency [6] 26.4 µM | Potency [7] 18.7 µM | Potency [15] 20.9 µM | Potency [9] 18.7 µM

NC(=O)NN=Cc1ccc([N+](=O)[O-])o1
active: Potency [12] 23.5 µM | Potency [6] 14.8 µM
inactive: Potency [11] | Potency [18]

CC1(C)CCC2=C(O1)c1ccccc1C(=O)C2=O
active: Potency [13] 26.4 µM | Potency [1] 23.5 µM | Potency [10] 20.9 µM | Potency [18] 13.2 µM | Potency [2] 3.32 µM | Potency [3] 18.7 µM | Potency [14] 20.9 µM | Potency [4] 20.9 µM | Potency [8] 26.4 µM | Potency [7] 20.9 µM | Potency [15] 20.9 µM | Potency [9] 20.9 µM

CC[C@@H]1C=C(C)C[C@H](C)C[C@H](OC)[C@H]2O[C@@](O)(C(=O)C(=O)N3CCCC[C@@H]3C(=O)O[C@H](C(C)=C[C@@H]3CC[C@H](Cl)[C@H](OC)C3)[C@H](C)[C@@H](O)CC1=O)[C@H](C)C[C@H]2OC
active: Potency [13] 14.8 µM | Potency [11] 16.6 µM | Potency [12] 10.5 µM | Potency [18] 16.6 µM | Potency [2] 10.5 µM | Potency [3] 16.6 µM | Potency [8] 14.8 µM | Potency [15] 20.9 µM

CC=C(C)C(=O)O[C@H]1C(C)=C[C@]23C(=O)[C@@H](C=C(CO)[C@@H](O)[C@]12O)[C@H]1[C@@H](C[C@H]3C)C1(C)C
active: Potency [1] 18.7 µM | Potency [18] 20.9 µM | Potency [2] 14.8 µM | Potency [14] 4.18 µM | Potency [5] 3.72 µM | Potency [6] 26.4 µM

CO[C@H]1C[C@@H]2CC[C@@H](C)[C@@](O)(O2)C(=O)C(=O)N2CCCC[C@@H]2C(=O)O[C@H]([C@H](C)C[C@@H]2CC[C@H](OP(C)(C)=O)[C@H](OC)C2)CC(=O)[C@H](C)C=C(C)[C@@H](O)[C@@H](OC)C(=O)[C@H](C)C[C@H](C)C=CC=CC=C1C
active: Potency [2] 14.8 µM
inactive: Potency [13] | Potency [1] | Potency [10] | viability [16] 83.3% | Potency [4] | Potency [8] | Potency [7]

CC(C)n1nc(-c2ccc3oc(N)nc3c2)c2c(N)ncnc21
active: Potency [13] 0.0105 µM | Potency [2] 2.64 µM | Potency [3] 4.69 µM | Potency [14] 0.001 µM | Potency [6] 0.001 µM | Potency [9] 0.0662 µM
